# Where “and” joins values, the source holds several entries; their conditions need not be identical. Equal entries are not always repeated. About 2,000 (36%) of roughly 5,500 compounds were called active. About 18% were inconclusive and are not listed. This is one part of the list. Unmarked numbers belong to inactive results. Cut-off read from the data, not from the text of the source: active = normalized growth mostly below about 0.91 (no sharp cut-off); inconclusive = no clear call, values can overlap the other calls; inactive = mostly above about 0.92.
# Assay: chemical genetic growth profiling, strain panel (AID 1159580);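 note: tested at 20 µM; growth read once vehicle control cultures reached saturation at 30 °C; 1 = growth at the plate median or of vehicle wells; lower values mean less growth of the strain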
# Settings: S. cerevisiae deletion strains, growth OD
smiles,measurement,setting,value
Cc1cc(O)c(C=O)c2c1C(=O)Oc1c(COC(=O)/C=C/C(=O)O)c(O)c(C(=O)O)c(C)c1O2,normalized growth,"locus YAL021C, strain ccr4, hits give low values",0.915
same,normalized growth,"locus YAL026C, strain drs2, hits give low values",0.841 (active)
same,normalized growth,"locus YAL030W, strain snc1, hits give low values",0.96
same,normalized growth,"locus YBL061C, strain skt5, hits give low values",0.96
same,normalized growth,"locus YBR009C, strain hhf1, hits give low values",0.937
same,normalized growth,"locus YBR021W, strain FUR4, hits give low values",1.06
same,normalized growth,"locus YBR023C, strain chs3, hits give low values",0.967
same,normalized growth,"locus YBR171W, strain sec66, hits give low values",0.983
same,normalized growth,"locus YBR229C, strain ROT2, hits give low values",0.988
same,normalized growth,"locus YBR231C, strain swc5, hits give low values",0.885 (active)
same,normalized growth,"locus YBR279W, strain paf1, hits give low values",0.933
same,normalized growth,"locus YCL011C, strain gbp2, hits give low values",0.974
same,normalized growth,"locus YCL016C, strain dcc1, hits give low values",0.992
same,normalized growth,"locus YCL029C, strain bik1, hits give low values",0.98
same,normalized growth,"locus YCL061C, strain MRC1, hits give low values",0.912 (active)
same,normalized growth,"locus YCL069W, strain vba3, hits give low values",0.973
same,normalized growth,"locus YCR088W, strain abp1, hits give low values",1.02
same,normalized growth,"locus YDL005C, strain med2, hits give low values",1.02
same,normalized growth,"locus YDL035C, strain GPR1, hits give low values",0.929
same,normalized growth,"locus YDL040C, strain nat1, hits give low values",1
same,normalized growth,"locus YDL074C, strain BRE1, hits give low values",0.936
same,normalized growth,"locus YDL101C, strain DUN1, hits give low values",0.959
same,normalized growth,"locus YDL185W, strain tfp1, hits give low values",0.919
same,normalized growth,"locus YDL192W, strain arf1, hits give low values",0.95
same,normalized growth,"locus YDR001C, strain nth1, hits give low values",0.998
same,normalized growth,"locus YDR069C, strain doa4, hits give low values",0.883 (active)
same,normalized growth,"locus YDR101C, strain arx1, hits give low values",0.977
same,normalized growth,"locus YDR137W, strain rgp1, hits give low values",1.04
same,normalized growth,"locus YDR150W, strain NUM1, hits give low values",0.951
same,normalized growth,"locus YDR159W, strain sac3, hits give low values",0.981
same,normalized growth,"locus YDR162C, strain NBP2, hits give low values",0.808 (active)
same,normalized growth,"locus YDR195W, strain ref2",1.1
same,normalized growth,"locus YDR297W, strain sur2, hits give low values",0.957
same,normalized growth,"locus YDR318W, strain mcm21, hits give low values",0.991
same,normalized growth,"locus YDR334W, strain swr1, hits give low values",0.891 (active)
same,normalized growth,"locus YDR335W, strain msn5, hits give low values",0.943
same,normalized growth,"locus YDR388W, hits give low values",0.992
same,normalized growth,"locus YDR392W, strain spt3, hits give low values",0.813
same,normalized growth,"locus YDR502C, strain sam2, hits give low values",0.96
same,normalized growth,"locus YEL003W, strain gim4, hits give low values",0.977
same,normalized growth,"locus YEL037C, strain rad23, hits give low values",0.939
same,normalized growth,"locus YEL061C, strain CIN8 (second series), hits give low values",0.993
same,normalized growth,"locus YEL061C, strain CIN8, hits give low values",0.97
same,normalized growth,"locus YER015W, strain faa2, hits give low values",0.874 (active)
same,normalized growth,"locus YER016W, strain bim1, hits give low values",1.03
same,normalized growth,"locus YER110C, hits give low values",0.981
same,normalized growth,"locus YER111C, strain swi4, hits give low values",0.906 (active)
same,normalized growth,"locus YER155C, strain BEM2 (second series), hits give low values",1.01
same,normalized growth,"locus YER155C, strain BEM2, hits give low values",1
same,normalized growth,"locus YER167W, strain BCK2, hits give low values",1.01
same,normalized growth,"locus YFR010W, strain ubp6, hits give low values",0.873 (active)
same,normalized growth,"locus YGL078C, strain dbp3, hits give low values",0.969
same,normalized growth,"locus YGL086W, strain mad1, hits give low values",0.971
same,normalized growth,"locus YGL167C, strain pmr1, hits give low values",0.993
same,normalized growth,"locus YGL173C, strain kem1, hits give low values",0.856 (active)
same,normalized growth,"locus YGL227W, strain vid30, hits give low values",1.02
same,normalized growth,"locus YGL240W, strain doc1, hits give low values",1.06
same,normalized growth,"locus YGL248W, strain PDE1, hits give low values",0.947
same,normalized growth,"locus YGL253W, strain hxk2, hits give low values",0.787 (active)
same,normalized growth,"locus YGR135W, strain pre9, hits give low values",0.958
same,normalized growth,"locus YGR229C, strain SMI1, hits give low values",0.734 (active)
same,normalized growth,"locus YGR252W, strain gcn5, hits give low values",1.12
same,normalized growth,"locus YHR013C, strain ard1, hits give low values",0.877
same,normalized growth,"locus YHR027C, strain rpn1, hits give low values",0.761 (active)
same,normalized growth,"locus YHR030C, strain SLT2, hits give low values",0.973 and 0.971
same,normalized growth,"locus YHR079C, strain IRE1 (second series), hits give low values",0.994
same,normalized growth,"locus YHR079C, strain IRE1, hits give low values",0.985
same,normalized growth,"locus YHR094C, strain hxt1, hits give low values",0.994
same,normalized growth,"locus YHR129C, strain ARP1, hits give low values",0.937
same,normalized growth,"locus YHR142W, strain chs7, hits give low values",0.852 (active)
same,normalized growth,"locus YHR200W, strain rpn10, hits give low values",0.976
same,normalized growth,"locus YIL066C, strain RNR3, hits give low values",0.896
same,normalized growth,"locus YIL073C, strain SPO22, hits give low values",0.898
same,normalized growth,"locus YIL125W, strain kgd1, hits give low values",0.969
same,normalized growth,"locus YIR030C, strain dcg1, hits give low values",0.993
same,normalized growth,"locus YJL092W, strain hpr5, hits give low values",0.952
same,normalized growth,"locus YJL095W, strain BCK1 (second series), hits give low values",0.961
same,normalized growth,"locus YJL095W, strain BCK1, hits give low values",0.904 and 0.959
same,normalized growth,"locus YJL115W, strain asf1, hits give low values",1
same,normalized growth,"locus YJL129C, strain trk1, hits give low values",1.08
same,normalized growth,"locus YJL134W, strain LCB3, hits give low values",0.978
same,normalized growth,"locus YJL154C, strain vps35, hits give low values",0.992
same,normalized growth,"locus YJL164C, strain tpk1, hits give low values",0.935
same,normalized growth,"locus YJL166W, strain qcr8, hits give low values",0.947
same,normalized growth,"locus YJL168C, strain set2, hits give low values",0.974
same,normalized growth,"locus YJL187C, strain SWE1 (second series), hits give low values",0.879

# — PubChem BioAssay AID1159580 (chemical genetic matrix, 2015)
